# Assay results: PubChem BioAssay AID429 (Emory University Molecular Libraries Screening Center, 2006)
# In all, about 64,000 compounds went through this assay and about 220 (0.34%) were called active. The list comes from a sample in which actives are over-represented; it also holds similar structures and randomly drawn compounds. Unmarked numbers belong to inactive results.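 How the source made its calls: active means inhibition above 50%; inactive means the rest.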
# Target: Heat shock protein HSP 90-alpha (Homo sapiens) (UniProt P07900)
# Assay: tumor Hsp90 inhibitors, primary screen, cell lysate, fluorescence polarization, NCI-N417 lysate (AID 429);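 further: 0% = tracer plus lysate wells and 100% = tracer alone without lysate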
# Conditions: NCI-N417 lysate Hsp90, Cy3B-geldanamycin FP displacement; at 30 µM; hits give high values
row,Compound,inhibition
1,O=C(CCC(=O)c1cccs1)NCc1ccccc1,-2.27%
2,COc1cccc(C2/C(=C(/O)c3ccc(F)cc3)C(=O)C(=O)N2CCN(C)C)c1 (stereo not drawn),-1.56%
3,O=S1(=O)CCN2C(=N1)SC1=C2CCN(Cc2ccccc2)C1,1.02%
4,C[C@H](NC(=O)NCCc1ccccc1)C(=O)O,1.74%
5,CCC1(C)CC(=O)NC1=O (stereo not drawn),0.1%
6,O=S1(=O)CC(NCc2ccccc2)C(Nc2ccc(Cl)cc2)C1 (stereo not drawn),1.54%
7,CCOc1ccc(CCNC(=O)C2CCN(c3ccc(N4CCOCC4)nn3)CC2)cc1OCC,-1.25%
8,Nc1cc(O)cc2cccnc12,150% (active)
9,Cc1[nH]c2ccccc2c1C(=O)CSCC(=O)O,-2.89%
10,O=C(NC1CCCCC1)N1CCc2[nH]c3ccccc3c2C1,-4.69%
11,O=C(NCCc1ccc(Cl)cc1)C1CC(=O)N(C2CCCCC2)C1 (stereo not drawn),-0.35%
12,O=C(c1ccc2c(c1)OCO2)N1CCNc2ccccc2C1,-1.64%
13,CCCn1c(=O)c2ccccc2n2c(SCC(=O)/C(C#N)=C(\C)N)nnc12,-5.05%
14,CSCC[C@H](NC(=O)NCCc1ccc(F)cc1)C(=O)O,-0.8%
15,COc1cccc(NC(=O)C(C)Oc2ccccc2)c1 (stereo not drawn),86.4% (active)
16,O=C(OCC(=O)c1cccs1)C1=COCCO1,-6.24%
17,Cc1ccc(S(=O)(=O)NC(=O)N2CCCC(C)(C)C2)cc1,-0.1%
18,O=C(O)CCC(=O)NCc1ccc2[nH]c3c(c2c1)CCCC3,62.8% (active)
19,Oc1ccc(Cl)cc1/C=N/c1nc2ccccc2[nH]1,1.09%
20,CC1OC2C(OC1C)N(S(C)(=O)=O)CCN2S(C)(=O)=O (stereo not drawn),-2.81%

row,Compound,inhibition
1,COc1ccc(C2CC(c3ccc(C)cc3)Nc3ncnn32)cc1 (stereo not drawn),-1.24%
2,CCN(CC)Cc1c(C(=O)OC)nnn1-c1nonc1N,-0.51%
3,C=CCn1c(N)c(C(=O)OCC(C)C)c2nc3ccccc3nc21,65.5% (active)
4,CC1Cc2ccccc2N1C(=O)CSc1nnc(-c2ccc(S(=O)(=O)N3CCCCC3)cc2)o1 (stereo not drawn),-0.41%
5,O=C(Nn1cnc2ccccc2c1=O)c1ccc(F)cc1Cl,-2.64%
6,CCCN(CCc1ccccc1)C1CCc2c(O)cccc2C1 (stereo not drawn),-0.71%
7,N#C/C(=C\c1ccc(O)c(O)c1)C(=O)NCc1ccccc1,77.1% (active)
8,CC(C)n1c(NCc2c[nH]c3ccccc23)nc2ccccc21,1.28%
9,CN(C)c1nc(N)nc(CSc2nnnn2-c2cccc3ccccc23)n1,-1.24%
10,COc1cc(Cl)cc(C2NC(=O)NC(C)=C2C(=O)NCc2ccccc2)c1O (stereo not drawn),-1.82%
11,CN(C)c1cc(N)c2ccccc2n1 (tested in a mixture with another compound),-9.07%
12,CCN(CC)C(=O)CSc1nnc(-c2ccc(S(=O)(=O)NCc3ccccc3Cl)cc2)o1,1.83%
13,Cc1cc(Cl)c(S(=O)(=O)NCC2CCCO2)cc1OCC(N)=O (stereo not drawn),-4.41%
14,COc1cc(NS(=O)(=O)c2cccc3nsnc23)c2ncccc2c1,0.42%
15,CS(=O)(=O)N1CCCC(C(=O)N2CCOCC2)C1 (stereo not drawn),-0.69%
16,CS(=O)(=O)c1ccc2nc(NC(=O)CN3CCCCCC3)sc2c1,-0.64%
17,Cc1ccc(C)c(NC(=O)C2CC(=O)N(C(C)C)C2)c1 (stereo not drawn),-3.18%
18,C=CC1(C)CC(=O)C2(O)C(C)(O1)C(OC(C)=O)C(O)C1C(C)(C)CCC(O)C12C (stereo not drawn),-0.45%
19,Cc1noc(C)c1C(=O)NC(C)c1ccc2c(c1)OCO2 (stereo not drawn),-9.41%
20,COc1cc(C2C(C(=O)Nc3ccc(F)cc3)=C(C)Nc3nc(CCCO)nn32)cc(OC)c1OC (stereo not drawn),-1.54%

row,Compound,inhibition
1,O=C(CCc1ccccc1)Nc1ccc(NC(=O)C2CC2)nc1,-2.83%
2,Cc1ccc(N2CCN(c3ccc(C)cc3)C2c2ccccn2)cc1,0.05%
3,Cc1ccc(C)c(NS(=O)(=O)c2cc(Br)cnc2N)c1,0.39%
4,CC[C@@H]1Cc2cc(O)ccc2C2=C1c1ccc(O)cc1C[C@H]2CC,14.4%
5,Cc1cccc(Cn2c(N3CCN(c4ccccc4)CC3)nc3c2c(=O)n(C)c(=O)n3C)c1,-2.67%
6,CCCn1c(=O)c2[nH]c(-c3ccc(OCC(=O)NCCN)cc3)nc2n(CCC)c1=O,-4.59%
7,Cc1ccc(C)c(N(CC(=O)NCc2ccco2)C(=O)CCC(=O)Nc2ccccn2)c1,-5.16%
8,O=C(NCCN1CCOCC1)c1c(F)c(F)c(F)c(F)c1F,-0.16%
9,O=c1c(F)cn(C2CCCO2)c(=O)n1Cc1ccccc1Cl (stereo not drawn),-6.6%
10,O=C(Nc1nsc(-c2ccccc2)n1)c1ccncc1,1.14%
11,CCNC(=O)CCc1nc(-c2ccc(C(C)(C)C)cc2)no1,-1.56%
12,CCOC(=O)CSc1nc2c(sc(=S)n2CCc2ccccc2)c(=O)n1Cc1ccco1,-1.25%
13,O=C(CC1N=C2c3ccccc3N=C(SCc3ccccc3Cl)N2C1=O)NCc1ccco1 (stereo not drawn),-7.5%
14,Cc1ccc(C(=O)Nc2nnc(-c3cccs3)s2)cc1C,-0.3%
15,Cc1cc2c(cc1C)NC(c1ccccn1)C1=C(CC(C)(C)CC1=O)N2 (stereo not drawn),0.74%
16,Cc1ccc(C(c2sc3nc(C)nn3c2O)N2CCN(c3ccc(F)cc3)CC2)cc1 (stereo not drawn),2.37%
17,O=C(CCCCn1c(=O)[nH]c2ccccc2c1=O)NCc1ccc2c(c1)OCO2,-3.39%
18,Cc1ccc(S(=O)(=O)N(C)CC(=O)NC2CCCC2)cc1,-0.25%
